IL-2 act – qHTS of IL-2 Activators. IL-2 activation reporter assay, cell-based qHTS; stimulated with anti-CD3/CD4/CD28 beads; in transgenic mouse T cells. activation, % (series mostly up to about 46 µM). 0.065% of 360,000 active. AID 652025, 2013; in the data active means activation above about 50%; inconclusive means mostly about 30% to 49%; further: 0% is about no effect
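Quantitative HTS in unstimulated transgenic mouse T cells, with memory T cells as non-tolerant control and PMA/ionomycin as tolerance-bypass control. Compound pretreatment lasted 60 minutes before 18 h bead stimulation; EGFP/DsRed fluorescence read.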
PKM2 activator – qHTS Assay for Activators of Human Muscle isoform 2 Pyruvate Kinase; purified PKM2, Kinase-Glo ATP luminescence, activation; response scale: 0% is enzyme alone, no compound; 0.34% of 260,000 active; Pyruvate kinase PKM (Homo sapiens), P14618; AID 1631, 2009; Potency, µM (top dose mostly 57.5 µM), inactives show at the highest dose activation, hits mostly activators; further: potency means the concentration at half of the fitted maximal effect; on the % scale 0 is the no-effect control and ±100 the full control effect; nearly all actives have a fitted effect of over 55% in size
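hPK-M2, >95% pure; 0.1 mM ADP / 0.5 mM PEP final; imidazole pH7.2 buffer w/ 7 mM MgCl2, 50 mM KCl; 1 h RT; Kinase-Glo lum. Intermediate enzyme activity for dual inhibitor/activator qHTS.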
USP2a block – qHTS Assay for Inhibitors of Ubiquitin-specific Protease USP2a Using CHOP2 as the Reporter. Potency, µM (titrated, usually from 38.3 µM), for the others: at the highest dose activity change, negative = inhibition, most hits filed as inhibitors. USP2 core, Ub-CHOP2 coupled fluorogenic reporter, 485/531. AID 463254, 2010. 0.01% of 330,000 active;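 further: potency means the concentration at half of the fitted maximal effect; plate controls were DMSO wells for no effect and full inhibition by NEM control for full effect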
Target sequence (O75604 whole entry, looked up): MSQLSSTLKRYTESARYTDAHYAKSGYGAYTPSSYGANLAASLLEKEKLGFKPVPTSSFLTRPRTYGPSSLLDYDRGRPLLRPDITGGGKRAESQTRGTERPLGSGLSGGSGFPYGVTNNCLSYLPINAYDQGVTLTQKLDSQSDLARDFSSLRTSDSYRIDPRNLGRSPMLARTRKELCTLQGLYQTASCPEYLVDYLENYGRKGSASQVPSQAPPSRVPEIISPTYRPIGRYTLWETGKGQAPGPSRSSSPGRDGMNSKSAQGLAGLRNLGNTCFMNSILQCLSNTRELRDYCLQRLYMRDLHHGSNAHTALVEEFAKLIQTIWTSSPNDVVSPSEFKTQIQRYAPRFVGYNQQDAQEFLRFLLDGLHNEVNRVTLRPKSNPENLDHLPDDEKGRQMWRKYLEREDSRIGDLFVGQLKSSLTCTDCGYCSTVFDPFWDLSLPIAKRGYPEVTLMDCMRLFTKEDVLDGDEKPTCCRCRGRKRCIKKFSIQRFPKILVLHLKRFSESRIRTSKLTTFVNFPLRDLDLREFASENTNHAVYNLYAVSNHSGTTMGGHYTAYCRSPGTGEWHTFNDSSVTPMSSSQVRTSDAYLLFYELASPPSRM
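USP2 core (10nM final) preincubated 30min RT with compound in 20mM Tris-HCl pH 8.0, 2mM CaCl2, 2mM beta-mercaptoethanol, 0.05% CHAPS; 25nM Ub-CHOP2 plus 25nM reporter substrate added, fluorescence (Ex485/Em531) read after 60min.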
Integrin act MD – qHTS for Activators of Integrin-Mediated Alleviation for Muscular Dystrophy; 0.064% of 350,000 active; Potency, µM (highest dose often 38.3 µM), for inactives: at the top dose activation, usual class: activators; alpha7betagal myoblasts, beta-gal FDG fluorescence, 48 h;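 further: potency means the concentration at half of the fitted maximal effect; 100% = response of the positive control SU9516; nearly all actives have a fitted effect of over 60% in size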
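Alpha7betagal+/- myoblasts (passage 13) were plated 16-24 hr, then exposed to compounds (1:260 dilution of DMSO stock) for 48 hours at 37C. After MPER lysis, β-galactosidase reporter activity was read as FDG fluorescence (ex 480/em 540) after 30 minutes.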
ClpP mod – qHTS Assay for Activators of ClpP; ATP-dependent Clp protease proteolytic subunit (Bacillus subtilis (strain 168)), P80244; purified B. subtilis ClpP, FRET peptide cleavage, 20 min; Potency, µM (titrated, usually from 57.5 µM), without a hit: top-dose activity change, negative = active; 1.9% of 340,000 active; AID 651965, 2013; active means well fitted falling curve with a large enough effect; inconclusive means small, poorly fitted or top-dose-only effect; inactive means no such curve, though single readings can be large or run the other way; further: potency means the concentration at half of the fitted maximal effect; the source files actives as falling curves though it sought activators and does not explain the sign; nearly all actives have a fitted effect of over 65% in size
Target sequence (P80244 whole entry, looked up): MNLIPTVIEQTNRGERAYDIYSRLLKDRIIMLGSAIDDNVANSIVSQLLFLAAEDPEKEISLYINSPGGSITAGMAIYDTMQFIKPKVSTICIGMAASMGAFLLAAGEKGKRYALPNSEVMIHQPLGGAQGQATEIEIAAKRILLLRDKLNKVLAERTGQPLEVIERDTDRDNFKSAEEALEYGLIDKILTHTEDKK
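FRET quenching reversal measured ClpP activation: 10 microg/mL B. subtilis ClpP at pH 8 with the FRET-FV decapeptide, read at 430 nm after 320 nm excitation. The 20-min minus 0-min signal was scaled between DMSO/no-enzyme wells and ADEP (5.8 microM final).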
Pin1 inhibitor – qHTS Assay to Find Inhibitors of Pin1. Pin1 FP peptide displacement, HiFluor488, 10 min. Potency, µM (highest dose often 115 µM), for inactives: top-dose activity, negative = inhibition, actives largely listed as inhibitors. 0.009% of 390,000 active; active means well fitted inhibition curve with a large enough effect in the polarisation, with a control signal flat, not every such curve was filed as active; inconclusive means small, poorly fitted or top-dose-only effect, or effect the other way, or a change in a side signal; inactive means no such curve, though single readings can be large or run the other way; the % refers to the polarisation; further: potency means the concentration at half of the fitted maximal effect; on the % scale 0 is the no-effect control and ±100 the full control effect
* marks the source's active call; other numbers are inactive results; ? = inconclusive; . = no result given; [ ] = another dose, or the depositor's remark. A selection: hits, their analogues and other compounds. The true share with any hit is near 1.9%. Unless noted, the call rests on the fitted dose curve; in most records, active means well fitted curve in the direction sought with a large enough effect; inconclusive means small, poorly fitted or top-dose-only effect, or another doubt; inactive means no such curve, though single readings can be large; an effect the other way counts as inactive or inconclusive.

SMILES | IL-2 act | PKM2 activator | USP2a block | Integrin act MD | ClpP mod | Pin1 inhibitor
Cc1csc(NC(=O)CSc2nnc(-c3ccc(S(=O)(=O)N4CCCC4)cc3)o2)n1 | 0 | ? | 1% | -21% | 28µM* | 9%
O=C(CN1C(=O)c2cccc3cccc(c23)C1=O)N1CCN(Cc2ccc3c(c2)OCO3)CC1 | 0 | 6% | -1% | -17% | 25µM* | 2%
COc1cccc(NC(=O)CSc2ccc3nnc(-c4ccncc4)n3n2)c1 | 1 | 1.8µM* | 2% | 7% | 0% | -1%
O=c1[nH]cnc2c1C1(CCCC1)Cc1ccccc1-2 | 1 | -6% | 0% | 32% | 13µM* | -10%
C=CCOc1c(CNc2cccc(C(=O)O)c2)cccc1OC | 0 | 0% | -3% | 4% | 25µM* | -9%
CCCN1C2CCCC1CC(NC(=O)c1cccc([N+](=O)[O-])c1)C2 (stereo not given) | 1 | . | 0% | 10µM* | 28µM* | -2%
Cc1ccc(Oc2ccc(S(=O)(=O)N3CCOCC3)cc2C(N)=O)c(-n2nc3ccccc3n2)c1 | 0 | 0% | 3% | -12% | 32µM* | -1%
O=c1[nH]c2cc(Cl)ccc2c(O)c1-c1cccc(Oc2ccccc2)c1 | 0 | . | . | . | -17% | 2%
CCc1ccc(-c2nc3c(=O)n(C)c(=O)nc-3n(CC)n2)cc1 | . | . | . | . | 0% | .
CCOC(=O)c1c(-c2ccccc2)csc1NC(=O)/C(C#N)=C/c1ccc(O)c(OC)c1 | 58* | 16% | -15% | 9% | 28µM* | ?
COc1ccc(-c2nc3c(c(=O)[nH]c(=O)n3Cc3ccccc3)n2C)cc1 | 0 | -20% | -1% | 3% | 35µM* | 2%
Fc1ccc(Sc2ccccc2CNC2=NCCN2)cc1 | -1 | 3% | 2% | -42% | 1% | -15%
Cn1c(C(=O)NCc2ccccc2)cc2oc3ccccc3c21 | -3 | 9% | -5% | -13% | 25µM* | 2%
Cc1c(C(=O)Nc2cccc(-c3nc4ccccc4s3)c2)oc2ccccc12 | . | . | . | . | 22µM* | 17%
CCC(C)NCC(=O)Nc1ccc(-c2nc3cc(NC(=O)CNC(C)CC)ccc3o2)cc1 (stereo not given) | 1 | 0% | 0% | 1% | 13µM* | -8%
N#Cc1ncc(Br)cn1 | . | . | . | . | 1% | .
COc1cccc(CN2CCN(c3ccc(F)cc3)C2=O)c1 | -3 | 28µM* | 3% | -24% | . | -1%
Oc1ccc(Br)cc1C1C=C(c2ccc3c(c2)OCO3)NC(c2ccc(Br)cc2)N1 (stereo not given) | . | . | . | . | 3% | 2%
CCOc1cc(C(=O)N(C)Cc2cc3cc(OC)ccc3[nH]c2=O)cc(OCC)c1OCC | 0 | 4% | 0% | 9% | -3% | 0%
O=S(=O)(c1cccc2ccccc12)N1CCN(c2nc(-c3cccs3)nc3ccccc23)CC1 | . | . | . | . | 4% | 15%
CCOc1cc2[nH]c(=S)n(CCC(=O)NCc3ccco3)c(=O)c2cc1OCC | 4 | -8% | -1% | 3% | . | 0%
CCNC(=O)c1cc2c(=O)n3cccc(C)c3nc2n(Cc2ccc(C)cc2)c1=N | 0 | 1% | 1% | -9% | 4.5µM* | ?
CCCCC(O)C(=O)Nc1cc(C(F)(F)F)ccc1Cl (stereo not given) | . | . | . | . | . | -2%
FC(F)Oc1ccc(NC(=S)N2CCN(Cc3ccccc3)CC2)cc1 | 1 | 4% | 3% | -21% | 8.9µM* | 1%
CCN1CCN(C(=S)Nc2cc(C(=O)OC)ccc2C(=O)OC)CC1 | 0 | 1% | 0% | 23% | -29% | -11%
SMILES | IL-2 act | PKM2 activator | USP2a block | Integrin act MD | ClpP mod | Pin1 inhibitor
CC(=O)c1ccc(-c2ccc(C3C4C=CCCC4(C)C(=O)N3Cc3ccccc3)c(F)c2)cc1 (stereo not given) | . | . | . | . | . | 5%
CCCCn1c(=O)[nH]c(=O)c2c1nc(-c1ccncc1)n2CCOC | -2 | -6% | 3% | -8% | ? | -1%
CC(=O)C1CCN(c2ncc(-c3ccc4c(c3)OCCCO4)s2)CC1 | . | . | . | . | . | 2%
CN(CC(=O)Nc1ccccc1Br)C(=O)c1ccc(-c2ccc(Cl)cc2)o1 | 0 | 2% | -1% | 15% | 32µM* | 11%
COc1ccc(Cl)cc1NC(=O)c1c(NCc2cccnc2)sc2c1CCC(C)C2 (stereo not given) | . | . | . | . | -1% | 3%
C[C@H](C(=O)OCO/N=[N+](\[O-])N1CCCC1)c1cccc2ccccc12 | . | . | . | . | . | -11%
CCOC(=O)C1=C(C)NC2=C(C(=O)C(C(=O)OCC)C(c3ccco3)C2)C1c1ccccn1 (stereo not given) | -2 | 4% | 2% | -9% | 32µM* | -1%
Cc1ccc(S(=O)(=O)c2cn(Cc3ccccc3)c3cc(N4CCOCC4)c(F)cc3c2=O)cc1 | . | . | . | . | 28µM* | 10%
O=C(NCCCNC(=O)c1cncc(O)c1)c1cncc(O)c1 | 0 | 6% | 0% | 3% | . | 0%
O=C(COC(=O)c1ccc(NS(=O)(=O)c2cccs2)cc1O)Nc1nc2ccccc2s1 | 1 | -2% | -2% | ? | -2% | 23%
CC1(C)CC2(CC(c3ccccc3F)c3ccc(O)c(O)c3O2)NC(=S)N1 (stereo not given) | -2 | 2.8µM* | -1% | 4% | . | 0%
COc1ccc(NC(=O)c2sc3nc4c(cc3c2N)CCCCCC4)cc1 | . | . | . | . | 4% | 6%
Cc1cccc(N2C(N)=C(C#N)C(C#N)(C#N)C2c2ccccc2)c1 (stereo not given) | 0 | 9% | . | -1% | 14µM* | 0%
COc1ccc(CNc2ccccc2C(=O)NCc2ccccc2)cc1COc1ccc(NC(C)=O)cc1 | . | . | . | . | 4% | 47%
O=C(NCCc1ccccc1)c1cc(-c2ccccc2)nc2n[nH]c(-c3ccccc3)c12 | . | . | . | . | 28µM* | 3%
O=C(Nc1ccc2oc(-c3cccnc3)nc2c1)c1cccnc1 | 1 | -1% | 0% | 16% | ? | 26%
O=C(N/N=C/c1cn(-c2ccccc2)nc1-c1cccs1)c1ccc(Cl)cc1 | 0 | -6% | -1% | 0% | 32µM* | 3%
O=S(=O)(c1ccccc1)N1CCN(C(=S)Nc2ccccc2)CC1 | -2 | 3% | -1% | 22% | -2% | 0%
N#Cc1ccc(-c2ccc(F)cc2)nc1Oc1ccc(Cl)c(Cl)c1 | -2 | 3% | 5% | 21% | 40µM* | 0%
CN(C)C(CNC(=O)c1ccco1)c1cccs1 (stereo not given) | 2 | . | -1% | -7% | 11µM* | -2%

Screens as filed in PubChem.
